A short description of assay [1]: qHTS assay to identify small molecule antagonists of the estrogen related receptor (ERR) signaling pathway from Tox21 library - cell viability counter screen (AID 1224834). Further: nearly all actives have a fitted effect of over 30% in size. Further: potency means the concentration at half of the fitted maximal effect. In short, it runs like this: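 Cytotoxicity of test substances is gauged in the same ERR cells used for the antagonist screen, after 17.5 h of compound treatment at 37 C, by CellTiter-Fluor fluorescence measured after 30 min.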
In general terms: In qHTS, concentration-response curves come from the screen itself.

Assay [2] deals with Luciferin 4-monooxygenase (Photinus pyralis) (UniProt P08659). Nature of the assay: qHTS assay to identify small molecule inhibitors of firefly luciferase (AID 1224835). Further: nearly all actives have a fitted effect of over 25% in size. Further: potency means the concentration at half of the fitted maximal effect. Summed up:
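Biochemical qHTS: compounds run as interplate titrations against purified firefly enzyme, with D-luciferin and ATP each at its KM concentration. Light output recorded by CCD imaging.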

A short description of assay [3]: qHTS assay to identify small molecule agonists of the constitutive androstane receptor (CAR) signaling pathway - cell viability counter screen (AID 1224836). Further: nearly all actives have a fitted effect of over 45% in size. Further: potency means the concentration at half of the fitted maximal effect. In short, it runs like this: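 Fluorescence from CellTiter-Fluor indicates live cells after 23 h exposure. The human hepatoma line expresses hCAR and a CYP2B6-2.2kb reporter. Incubation medium contains 0.75 uM PK11195 (final).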

Assay [4] is described as follows: qHTS assay to identify small molecule antagonists of the constitutive androstane receptor (CAR) signaling pathway - cell viability counter screen (AID 1224837). Further: nearly all actives have a fitted effect of over 45% in size. Further: potency means the concentration at half of the fitted maximal effect. Summed up: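 Multiplexed cytotoxicity read-out for the CAR antagonist screen: double-stable HepG2-CYP2B6-hCAR cells co-treated with 50 nM CITCO (final) and compound over 15 concentrations, incubated 23 hr, then assessed by CellTiter-Fluor fluorescence.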

A short description of assay [5]: qHTS assay to identify small molecule antagonists of the estrogen related receptor signaling pathway with the pleiotropic PPARgamma coactivator (PGC) from Tox21 10K library - cell viability counter screen (AID 1224840; active means well fitted cell-killing curve with a large enough effect in the repeat runs, not every such curve was filed as active; further: nearly all actives have a fitted effect of over 40% in size). Summed up: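 Step one, plate 2,000 PGC/ERR cells per well; step two, incubate 6 h at 37 C/5% CO2; step three, pin-transfer compounds; step four, incubate 17.5 h; step five, add CellTiter-Fluor and read fluorescence after 30 min.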

Assay [6] is described as follows: qHTS assay to identify small molecule antagonists of the estrogen related receptor signaling pathway with the pleiotropic PPARgamma coactivator (PGC) from Tox21 10K library (AID 1224841; call rule not given here; further: actives are mostly falling curves and most rising ones were filed inactive; nearly all actives have a fitted effect of over 50% in size; further: potency means the concentration at half of the fitted maximal effect). In short, it runs like this: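 Antagonism in this quantitative HTS is taken from loss of luciferase signal in PGC/ERR cells. Cells (2,000/well) are treated with compounds in DMSO after a 6 h settling period and read by One-Glo luminescence after 18 h.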

A short description of assay [7]: qHTS assay to identify small molecule agonists of the estrogen related receptor signaling pathway with the pleiotropic PPARgamma coactivator (PGC) from Tox21 10K library (AID 1224842). Further: nearly all actives have a fitted effect of over 15% in size. Further: potency means the concentration at half of the fitted maximal effect. In short, it runs like this:
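PGC/ERR reporter cell line, 2,000 cells per well, incubated 6 h at 37 C before 23 nL compound in DMSO was added. After 18 h at 37 C, One-Glo luminescence read following 30 min at room temperature.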

In assay [8] the target is Nuclear receptor subfamily 1 group I member 3 (Homo sapiens) (UniProt Q14994). The experiment in a line: qHTS assay to identify small molecule antagonists of the constitutive androstane receptor (CAR) signaling pathway (AID 1224838). Further: nearly all actives have a fitted effect of over 40% in size. Further: potency means the concentration at half of the fitted maximal effect. Summed up:
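Compounds were titrated across 15 concentrations onto HepG2 cells double-stably expressing hCAR and a CYP2B6-2.2kb reporter, together with 50 nM CITCO (final). After 24 h at 37 C, luciferase activity was measured by luminescence.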

Assay [9] has the same target. The experiment in a line: qHTS assay to identify small molecule agonists of the constitutive androstane receptor (CAR) signaling pathway (AID 1224839). Further: nearly all actives have a fitted effect of over 15% in size. Further: potency means the concentration at half of the fitted maximal effect. Summed up:
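Stable hCAR/CYP2B6-2.2kb HepG2 line in DMEM with 10% FBS; compounds (15 concentrations) and 0.75 uM PK11195 final, 24 h at 37 C/5% CO2, then ONE-Glo luminescence after 30 min.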

Assay [10] is described as follows: qHTS assay to identify small molecule agonists of the estrogen related receptor signaling pathway with the pleiotropic PPARgamma coactivator (PGC) (AID 1224823). In short, it runs like this:
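Steps: plate PGC/ERR cells at 2,000 cells/well; incubate 6 h, 37 C/5% CO2; pin-transfer compounds (DMSO); incubate 18 h, 37 C; add One-Glo; 30 min RT; read luminescence.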

The structures appear in SMILES notation. Where “and” joins values, the source holds several entries; their conditions need not be identical. Identical values can stand only once. Results filed as inconclusive are left out. Where a structure was tested more than once in an assay, its records may differ in their call. Calls of active or inactive are those of the source. Unless noted, the call rests on the fitted dose curve; in most records, active means well fitted curve in the direction sought with a large enough effect in the repeat runs; inconclusive means weak or mixed curves; inactive means no such curve, though single readings can be large; an effect the other way counts as inactive or inconclusive.

Sequence of Nuclear receptor subfamily 1 group I member 3 (Homo sapiens) (Q14994 whole entry, looked up): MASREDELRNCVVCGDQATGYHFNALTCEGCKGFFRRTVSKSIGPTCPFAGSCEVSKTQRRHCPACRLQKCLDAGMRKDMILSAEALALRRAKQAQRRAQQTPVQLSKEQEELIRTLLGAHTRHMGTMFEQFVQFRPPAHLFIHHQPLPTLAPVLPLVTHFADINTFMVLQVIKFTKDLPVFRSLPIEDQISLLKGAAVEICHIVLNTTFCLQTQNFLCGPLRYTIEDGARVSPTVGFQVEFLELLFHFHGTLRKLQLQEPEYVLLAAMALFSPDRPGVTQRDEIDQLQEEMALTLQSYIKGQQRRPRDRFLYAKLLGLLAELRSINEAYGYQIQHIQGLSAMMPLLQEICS
Sequence of Luciferin 4-monooxygenase (Photinus pyralis) (P08659 whole entry, looked up): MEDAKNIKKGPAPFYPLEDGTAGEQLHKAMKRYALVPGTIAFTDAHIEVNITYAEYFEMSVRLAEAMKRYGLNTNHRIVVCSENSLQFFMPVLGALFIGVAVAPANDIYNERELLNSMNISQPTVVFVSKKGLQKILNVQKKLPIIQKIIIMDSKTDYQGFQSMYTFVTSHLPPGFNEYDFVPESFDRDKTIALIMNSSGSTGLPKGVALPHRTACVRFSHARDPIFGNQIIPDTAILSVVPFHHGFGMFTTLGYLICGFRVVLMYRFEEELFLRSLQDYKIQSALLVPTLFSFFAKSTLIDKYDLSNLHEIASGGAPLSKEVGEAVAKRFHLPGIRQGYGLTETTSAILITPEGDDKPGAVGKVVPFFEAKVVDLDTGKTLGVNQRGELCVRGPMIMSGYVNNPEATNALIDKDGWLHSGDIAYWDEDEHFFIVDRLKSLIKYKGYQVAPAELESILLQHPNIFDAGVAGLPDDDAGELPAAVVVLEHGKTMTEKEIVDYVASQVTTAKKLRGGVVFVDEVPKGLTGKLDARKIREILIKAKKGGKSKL

Take `NC(=S)Nc1ccccc1`: in [1], the Potency was 22 µM (active) and inactive. Further, the Potency result in assay [2], in assay [3], in [4] and in assay [5] was “inactive” throughout.

Turning to `CC(C)(c1cc(Cl)c(O)c(Cl)c1)c1cc(Cl)c(O)c(Cl)c1`, the Potency entry in assay [1], in [2], in assay [3], in [4], in [5] and in assay [6] was “inactive” each time. Also, the Potency result in [7] was “inactive”.

For the molecule `COc1ccc(C(CN(C)C)C2(O)CCCCC2)cc1` (configuration not stated), the Potency entry in assay [1], in assay [2], in assay [3], in assay [4] and in [5] was “inactive” throughout.

On to `O=P(O)(O)CCCl`, for which the Potency result in [1], in [2], in [3], in assay [4], in assay [8] and in assay [9] was “inactive” each time. Moreover, the Potency entry in assay [5] was “inactive”.

Turning to `C=C(C)C(=O)OCC1CO1` (configuration not stated), the Potency entry in [1], in [2], in assay [3], in assay [4], in assay [8] and in [9] was “inactive” each time. In addition, the Potency entry in [5], in assay [6] and in [7] was “inactive” throughout.

Regarding `CCC(CC)Nc1c([N+](=O)[O-])cc(C)c(C)c1[N+](=O)[O-]`, the Potency result in [1], in assay [2], in assay [3], in assay [4], in assay [8] and in [5] was “inactive” throughout. Moreover, the Potency entry in [6] and in [7] was “inactive” each time. In addition, in assay [9], the Potency was 49.2 µM (active) and 24.3 µM (active).

With `N#Cc1cc(Br)c(O)c(Br)c1`, the Potency result in assay [1], in [2], in assay [3], in assay [4], in assay [8] and in assay [9] was “inactive” each time. Also, the Potency result in [5] and in [7] was “inactive” throughout. Moreover, the Potency in assay [6] is 54.4 µM (active) and 41.7 µM (active).

Regarding `Cc1ccc(OP(=O)(Oc2ccc(C)cc2)Oc2ccc(C)cc2)cc1`, the Potency entry in assay [1], in assay [2], in [3], in assay [4], in [5] and in assay [6] was “inactive” in each case. For the same molecule, the Potency result in assay [7] is “inactive”.

With `NNC(N)=S`, the Potency in assay [1] is 22.5 µM (active); in assay [4] it was 63.5 µM (active); in [8] it was 63.5 µM (active); in assay [6], 31.8 µM (active) and inactive. Also, the Potency entry in assay [2], in [3], in assay [9], in assay [5] and in assay [7] was “inactive” throughout.

For `CCCCC(CC)COC(=O)c1ccc(C(=O)OCC(CC)CCCC)c(C(=O)OCC(CC)CCCC)c1` (configuration not stated), the Potency result in assay [1], in [2], in assay [3], in assay [4], in assay [8] and in [9] was “inactive” each time. Moreover, in assay [5], the Potency entry is “inactive”.

In the case of `CC(C)NC(C)C`, the Potency result in [1], in [2], in assay [3], in assay [4] and in [5] was “inactive” throughout.

For `C=CCc1ccc2c(c1)OCO2`, the Potency entry in [1], in assay [2], in assay [3], in assay [4], in assay [8] and in assay [9] was “inactive” each time. The Potency result in assay [5] was “inactive”.

As to `CCN(CC)C(=O)/C(Cl)=C(\C)OP(=O)(OC)OC`, the Potency entry in [1], in assay [2], in assay [3], in [4] and in assay [5] was “inactive” each time.

`C=C(C)[C@H]1Cc2c(ccc3c2O[C@@H]2COc4cc(OC)c(OC)cc4[C@@H]2C3=O)O1`: in assay [10], the molecule was classed as inactive. The Potency in assay [1] was 8.75 µM (active) and 8.63 µM (active) and 376 nM (active); in assay [3], 875 nM (active) and 1.54 µM (active) and 668 nM (active); in assay [4], 1.96 µM (active) and 770 nM (active) and 531 nM (active); in assay [8], 3.48 µM (active) and 19.3 µM (active) and 3.35 µM (active); in [6] it was 34.8 nM (active) and 4.9 nM (active). The Potency entry in assay [2], in [9], in [5] and in [7] was “inactive” in each case.

Consider `CCC(C)(c1ccc(O)cc1)c1ccc(O)cc1`, for which the Potency in assay [1] is 68.5 µM (active); in assay [9], 4.85 µM (active) and 3.06 µM (active); in assay [6], 48.5 µM (active). In addition, the Potency entry in assay [2], in assay [3], in assay [4], in assay [8], in [5] and in assay [7] was “inactive” in each case.

Consider `O=Cc1ccco1`, for which the Potency entry in assay [1], in assay [2], in assay [3], in assay [4], in assay [5] and in assay [6] was “inactive” in each case. In assay [7], the Potency entry was “inactive”.

`Cc1cccc(N)c1N`: the Potency result in assay [1], in assay [3], in [4], in [8], in assay [5] and in assay [6] was “inactive” in each case. In addition, the Potency is 30.6 µM (active) in [2]; 59.1 µM (active) and 54.5 µM (active) in assay [9]; “inactive and 15.4 µM (active)” in assay [7].

`Brc1ccc(Oc2cc(Br)c(Br)cc2Br)c(Br)c1`: the Potency result in assay [1], in assay [2], in [3], in assay [4], in assay [5] and in [6] was “inactive” each time. Further, the Potency entry in assay [7] is “inactive”.

As to `c1ccc(N=Nc2ccccc2)cc1`, the Potency entry in assay [1], in assay [3], in assay [4], in assay [8], in assay [9] and in [5] was “inactive” throughout. For the same molecule, the Potency result in assay [6] and in assay [7] was “inactive” each time. Moreover, the Potency in [2] was 18.2 µM (active) and 22.4 µM (active).

As to `CCOc1cc(Oc2ccc(C(F)(F)F)cc2Cl)ccc1[N+](=O)[O-]`, the Potency result in assay [1], in assay [2], in assay [3], in assay [4], in assay [8] and in [9] was “inactive” throughout. In addition, the Potency result in assay [5] and in assay [7] was “inactive” throughout. In addition, the Potency in assay [6] was 55.1 µM (active) and inactive.

Turning to `Oc1cc(Cl)c(Cl)cc1Cl`, the Potency entry in assay [1], in assay [2], in assay [3], in assay [4] and in assay [5] was “inactive” each time.

Consider `CNC(=O)Oc1cccc2c1OC(C)(C)O2`, for which the Potency entry in assay [1], in assay [2], in assay [3], in assay [4], in assay [8] and in assay [9] was “inactive” in each case. The Potency entry in [5] is “inactive”.

Take `CCOP(=S)(OCC)O/N=C(\C#N)c1ccccc1`: the Potency result in assay [1], in assay [2], in [3], in assay [4], in assay [5] and in assay [6] was “inactive” throughout. Besides, in assay [7], the Potency entry is “inactive”.

For `CC(C)(C)c1ccccc1O`, the Potency result in assay [1], in [2], in assay [3], in assay [4], in assay [8] and in [9] was “inactive” throughout. Besides, the Potency result in [5] was “inactive”.

Values taken from PubChem BioAssay (Tox21).
